This is an account of results in ChEMBL document CHEMBL5606458, “ASAP - ZIKV NS2B-NS3 protease fluorescence single point” (2024).

Hit rate of the full screen: of about 2,700 compounds, about 160 (5.9%) showed an effect of 50% or more. The list comes from a sample in which strong results are over-represented; it also holds similar structures and randomly drawn compounds.

The experiment concerns the target Nonstructural protein 3 (Zika virus) (UniProt A0A024AXB9).
[1] abbreviates: PRVABC59, Concentration 15.0 uM, Number of replicates 1.0.
The mark [2] stands for this setting: PRVABC59, Concentration 50.0 uM, Number of replicates 1.0.

Chain of Nonstructural protein 3 (Zika virus) (A0A024AXB9 as listed by the source): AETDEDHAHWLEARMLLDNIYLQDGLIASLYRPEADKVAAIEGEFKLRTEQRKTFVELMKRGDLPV

Consider `O=C(Nc1ccc(Br)c(C(F)(F)F)c1)c1cc(Cl)ccc1NS(=O)(=O)c1ccc(Oc2ccccc2Cl)cc1`, for which the inhibition under setting [1] worked out at 29.1%.
Still for that read-out and setting: next, `COc1cc(NC(=O)c2cc(Cl)ccc2NS(=O)(=O)c2ccc(Oc3ccccc3Cl)cc2)ccc1Br`: 60.4%; `COc1cc(NC(=O)c2cc(Cl)ccc2NS(=O)(=O)c2ccc(Oc3ccccc3Cl)cc2)cc(OC)c1`: 24.1%.
As for `O=C(Nc1cc(Br)ccc1F)c1cc(Cl)ccc1NS(=O)(=O)c1ccc(Oc2ccccc2Cl)cc1`, the inhibition under setting [1] was 24.4%.
Still for that read-out and setting: next, `O=C(Nc1ccc(Br)cc1O)c1cc(Cl)ccc1NS(=O)(=O)c1ccc(Oc2ccccc2Cl)cc1`: 58.9%.
On the same count and under the same terms, next, `O=C(Nc1cccc(Cl)c1Br)c1cc(Cl)ccc1NS(=O)(=O)c1ccc(Oc2ccccc2Cl)cc1`: 25.4%; `COc1ccc(NC(=O)c2cc(Cl)ccc2NS(=O)(=O)c2ccc(Oc3ccccc3Cl)cc2)cc1C(F)(F)F`: 51.3%.
The same measure, in the same setting: next, `Cc1ccc(NC(=O)c2cc(Cl)ccc2NS(=O)(=O)c2ccc(Oc3ccccc3Cl)cc2)cc1Br`: 43.3%; `COc1ccc(Cl)c(NC(=O)c2cc(Cl)ccc2NS(=O)(=O)c2ccc(Oc3ccccc3Cl)cc2)c1`: 25.8%.
For `O=C(Nc1ccc(F)c(Br)c1)c1cc(Cl)ccc1NS(=O)(=O)c1ccc(Oc2ccccc2Cl)cc1`, the inhibition under setting [1] came to 48.7%.
Same read-out and setting: for `CC(=O)Nc1ccc(NC(=O)c2cc(Cl)ccc2NS(=O)(=O)c2ccc(Oc3ccccc3Cl)cc2)c(C(F)(F)F)c1` the value was 23.4%.
The same measure, in the same setting: for `COc1ccc(-c2cc(NC(=O)c3cc(Cl)ccc3NS(=O)(=O)c3ccc(Oc4ccccc4Cl)cc3)[nH]n2)cc1` the value was 57.5%.
For the compound `O=Cc1ccc(N2CCC(C(=O)Nc3ccc(-n4cccn4)cc3)CC2)cc1`, the inhibition under setting [2] was 21.4%.
Turning to `Cn1cc(NC(=O)c2ccccc2-c2ccc(C(=O)O)nc2)cn1`, the inhibition by setting is: (PRVABC59, Concentration 49.5 uM, Number of replicates 2.0, Standard deviation 2.4498358087391408 %) -1.15%; (PRVABC59, Concentration 99.01 uM, Number of replicates 2.0, Standard deviation 1.6656005687321722 %) -0.876%; (PRVABC59, Concentration 198.0 uM, Number of replicates 2.0, Standard deviation 2.3203289956835937 %) 3.27%.
With `O=C(NCCc1c[nH]c2cccnc12)[C@@]1(c2ccc(F)cc2)CCCNC1`, the inhibition is, setting by setting: (PRVABC59, Concentration 49.5 uM, Number of replicates 2.0, Standard deviation 1.1099611949443484 %) 2.3%; (PRVABC59, Concentration 99.01 uM, Number of replicates 2.0, Standard deviation 0.8664361984862207 %) -0.092%; (PRVABC59, Concentration 198.0 uM, Number of replicates 2.0, Standard deviation 1.4816570758007732 %) -1.42%.
In the case of `O=C(c1cc(Cl)ccc1NS(=O)(=O)c1ccc(Oc2ccccc2Cl)cc1)N1CCN(C(=O)[C@@H]2CCCO2)CC1`, under setting [1], the inhibition is -3.32%.
For `CC(C)c1cccc(C(C)C)c1NC(=O)C1CCN(c2ccc(C=O)cc2)CC1`, under setting [2], the inhibition came out at 22.1%.
Still for that read-out and setting: next, `O=Cc1ccc(N2CCC(C(=O)N3CCC(Cc4ccccc4)CC3)CC2)cc1`: 24.7%.
`CNC(=O)[C@H]1CCN(S(=O)(=O)c2ccc(Oc3ccccc3Cl)cc2)C1`: the inhibition by setting is: (PRVABC59, Concentration 49.5 uM, Number of replicates 2.0, Standard deviation 2.3503648629811855 %) 6.33%; (PRVABC59, Concentration 99.01 uM, Number of replicates 2.0, Standard deviation 2.692773952478603 %) 8.32%; (PRVABC59, Concentration 198.0 uM, Number of replicates 2.0, Standard deviation 0.3043636351088153 %) 5.71%.
For `CC(=O)N1CCC(N(C)C(=O)c2cc(Cl)ccc2NS(=O)(=O)c2ccc(Oc3ccccc3Cl)cc2)CC1`, the inhibition under setting [1] was 11.3%.
With `Cc1cc(CO)c2cccc(CC(=O)NCCc3ncc[nH]3)c2n1`, the inhibition runs as follows: (PRVABC59, Concentration 49.95 uM, Number of replicates 2.0, Standard deviation 0.020358613704702253 %) 12.5%; (PRVABC59, Concentration 99.9 uM, Number of replicates 2.0, Standard deviation 0.02544995300481825 %) 32.3%.
On to `O=C(Nc1ncc(F)cc1Br)c1cc(Cl)ccc1NS(=O)(=O)c1ccc(Oc2ccccc2Cl)cc1`, for which the inhibition under setting [1] worked out at 23.4%.
Still for that read-out and setting: for `CCc1cc(Br)ccc1NC(=O)c1cc(Cl)ccc1NS(=O)(=O)c1ccc(Oc2ccccc2Cl)cc1` the value was 41.5%; for `COc1cc(Cl)c(C)cc1NC(=O)c1cc(Cl)ccc1NS(=O)(=O)c1ccc(Oc2ccccc2Cl)cc1`, 22.4%; for `COc1ncc(NC(=O)c2cc(Cl)ccc2NS(=O)(=O)c2ccc(Oc3ccccc3Cl)cc2)cc1Br`, 67.3%.
Regarding `COc1ncc(Br)cc1NC(=O)c1cc(Cl)ccc1NS(=O)(=O)c1ccc(Oc2ccccc2Cl)cc1`, the inhibition under setting [1] came to 22.9%.
On the same count and under the same terms, next, `O=C(Nc1cnc(Cl)c(Br)c1)c1cc(Cl)ccc1NS(=O)(=O)c1ccc(Oc2ccccc2Cl)cc1`: 23%; `O=C(Nc1ncc(Br)cc1O)c1cc(Cl)ccc1NS(=O)(=O)c1ccc(Oc2ccccc2Cl)cc1`: 55.3%; `O=C(Nc1ncc(Br)nc1Cl)c1cc(Cl)ccc1NS(=O)(=O)c1ccc(Oc2ccccc2Cl)cc1`: 16.8%.
The same measure, in the same setting: for `COc1cc(Br)ccc1NC(=O)c1cc(Cl)ccc1NS(=O)(=O)c1ccc(Oc2ccccc2Cl)cc1` the value was 56.4%.
On the same count and under the same terms, next, `COc1ccc(CNC(=O)c2cc(Cl)ccc2NS(=O)(=O)c2ccc(Oc3ccccc3Cl)cc2)cc1F`: 26.5%; `O=C(c1cc(Cl)ccc1NS(=O)(=O)c1ccc(Oc2ccccc2Cl)cc1)N1CCN(c2ncccn2)CC1`: 7.48%.
Turning to `O=Cc1ccc(N2CCC(C(=O)Nc3ccccc3I)CC2)cc1`, under setting [2], the inhibition came out at 24.9%.
Take `O=Cc1ccc(N2CCC(C(=O)Nc3ccc(Br)c(Cl)c3Cl)CC2)cc1`: the inhibition under setting [2] was 20.9%.
`CC(C)(C)N(C[C@H](O)c1ccc(O)c(CO)c1)C(=O)c1cc(Cl)ccc1NS(=O)(=O)c1ccc(Oc2ccccc2Cl)cc1`: under setting [1], the inhibition is 14.6%.
Take `COc1ccccc1OCCCN(C)C(=O)C1CCN(c2ccc(C=O)cc2)CC1`: the inhibition under setting [2] is 22.6%.
For `CC(C)(COC(=O)c1cccc(F)c1)NC(=O)c1cc(N)cc(Cl)c1`, the inhibition runs as follows: (PRVABC59, Concentration 49.5 uM, Number of replicates 2.0, Standard deviation 1.1247891306000573 %) 3.45%; (PRVABC59, Concentration 99.01 uM, Number of replicates 2.0, Standard deviation 1.4129417390724304 %) 5.8%; (PRVABC59, Concentration 198.0 uM, Number of replicates 2.0, Standard deviation 1.2082537148179389 %) 9%.
As for `NCc1cccc(NC(=O)C2CN(C(=O)OCc3ccccc3)C2)c1`, the inhibition (PRVABC59, Concentration 49.5 uM, Number of replicates 2.0, Standard deviation 0.7047125451631892 %) was determined as 1.12%; the inhibition (PRVABC59, Concentration 99.01 uM, Number of replicates 2.0, Standard deviation 1.0691153353532887 %) stood at 3.88%; the inhibition (PRVABC59, Concentration 198.0 uM, Number of replicates 2.0, Standard deviation 0.2800776094724739 %) is 10.1%.
For the compound `O=Cc1ccc(N2CCC(C(=O)NCCNC(=O)c3ccccc3Cl)CC2)cc1`, the inhibition under setting [2] turned out to be 20.1%.
As to `CC(=O)N[C@@H](Cc1ccc(CN)cc1)C(=O)Nc1cccc2c(CO)cc(C)nc12`, the inhibition (PRVABC59, Concentration 49.95 uM, Number of replicates 2.0, Standard deviation 1.5120886598590335 %) stood at 62.5% and the inhibition (PRVABC59, Concentration 99.9 uM, Number of replicates 2.0, Standard deviation 0.31634008358167093 %) turned out to be 95.8%.
In the case of `CC(=O)N[C@@H](CCCN)C(=O)Nc1cccc2c(CO)cc(C)nc12`, the inhibition runs as follows: (PRVABC59, Concentration 49.95 uM, Number of replicates 2.0, Standard deviation 2.340889239911572 %) 9.01%; (PRVABC59, Concentration 99.9 uM, Number of replicates 2.0, Standard deviation 2.049858170273299 %) 41.2%.
On to `Cc1cc(CO)c2cccc(C[C@H](NC(=O)Cc3cccc(CN)c3)C(=O)O)c2n1`, for which the inhibition was -1.72% (PRVABC59, Concentration 49.95 uM, Number of replicates 2.0, Standard deviation 1.661005908968333 %) and 6.96% (PRVABC59, Concentration 99.9 uM, Number of replicates 2.0, Standard deviation 1.2746087015891263 %).
As for `CC(=O)N[C@@H](CCCCN)C(=O)Nc1ccccc1Cc1cccc2c(CO)cc(C)nc12`, the inhibition (PRVABC59, Concentration 49.95 uM, Number of replicates 2.0, Standard deviation 1.4556435772845158 %) was -3.65% and the inhibition (PRVABC59, Concentration 99.9 uM, Number of replicates 2.0, Standard deviation 0.5191459981690598 %) is 11.6%.
As for `CC(=O)N[C@@H](CCCN)C(=O)Nc1ccccc1Cc1cccc2c(CO)cc(C)nc12`, the inhibition was 11.2% (PRVABC59, Concentration 49.95 uM, Number of replicates 2.0, Standard deviation 1.2164295290794762 %) and 30.6% (PRVABC59, Concentration 99.9 uM, Number of replicates 2.0, Standard deviation 0.5089666913167087 %).
Turning to `CC(=O)N[C@@H](CCCCN)C(=O)Nc1cccc2c(CO)cc(C)nc12`, the inhibition is, setting by setting: (PRVABC59, Concentration 49.95 uM, Number of replicates 2.0, Standard deviation 2.062511665720634 %) 70.2%; (PRVABC59, Concentration 99.9 uM, Number of replicates 2.0, Standard deviation 0.26572610179233236 %) 93.5%.
On to `Cn1cc(CNC(=O)c2ccccc2[C@@H]2CCCNC2)cn1`, for which the inhibition (PRVABC59, Concentration 49.5 uM, Number of replicates 2.0, Standard deviation 1.3820269413959925 %) was -1.82%; the inhibition (PRVABC59, Concentration 99.01 uM, Number of replicates 2.0, Standard deviation 1.129463511127855 %) is -0.227%; the inhibition (PRVABC59, Concentration 198.0 uM, Number of replicates 2.0, Standard deviation 0.6425212666298173 %) came to 0.6%.
